# Screening results as filed in PubChem.
# RORg inh – inhibitors of mouse ROR gamma transcriptional activity; P51450; Drosophila S2 Gal4-RORgamma UAS-luciferase reporter, 20 h; Potency, µM (doses to about 53.6 µM), inactives show at the highest dose activity change, negative = inhibition, hits mostly inhibitors; hit rate 5.4% among 310,000; also: nearly all actives have a fitted effect of over 60% in size
#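 Stably transfected Drosophila Schneider cells are the test system, with ROR gamma fused to Gal4 and luciferase under UAS control; luminescence is read after 20 hr of 700 uM copper sulfate induction at ambient temperature.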
# VP16 counter – counter-screen for ROR gamma inhibitors: Gal4-VP16 reporter; Drosophila S2 Gal4-VP16 UAS-luciferase, luminescence, 20 h; Potency, µM (titrated, usually from 53.6 µM), for inactives: at the highest dose activity, negative = inhibition, hits mostly inhibitors; hit rate 3.5% among 310,000;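 also: Gal4-VP16 expression switched on by copper sulfate through the metallothionein promoter; nearly all actives have a fitted effect of over 50% in size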
# Tau fluor cs – counter-screen for tau fibril formation inhibitors; tau K18 P301L Alexa594 fluorescence, heparin fibrillization; Potency, µM (doses to about 57.7 µM), for inactives: at the highest dose activity change, negative = decrease; hit rate 0.93% among 280,000; AID 1463; also: nearly all actives have a fitted effect of over 55% in size
#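 Human K18 P301L tau (15 uM unlabeled plus 0.24 uM Alexa 594-labeled, final) in 100 mM sodium acetate pH 7 was mixed with compound and 20 uM heparin and incubated 6 hr at 37 C.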
# Tau ThT inhib – blocks human tau fibril formation measured by thioflavin T; P10636; recombinant tau K18 P301L, heparin-induced fibrillization, ThT fluorescence; Potency, µM (doses to about 57.4 µM), for the others: at the highest dose activity, negative = inhibition, hits mostly inhibitors; hit rate 2.1% among 270,000; AID 1460; also: nearly all actives have a fitted effect of over 55% in size
# Target sequence (P10636 561-689 P618L limits assumed): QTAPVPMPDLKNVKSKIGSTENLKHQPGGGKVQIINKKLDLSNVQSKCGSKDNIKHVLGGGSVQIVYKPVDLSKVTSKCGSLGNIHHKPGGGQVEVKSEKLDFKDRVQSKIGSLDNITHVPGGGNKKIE
#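 Fibril formation assay: tau K18 P301L at 15 uM with trace Alexa 594 label, heparin inducer 20 uM, pH 7 sodium acetate buffer, 37 C for 6 hr; endpoint ThT signal.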
# Tau fibril FP – tau fibrillization inhibition (FP). P10636. Potency, µM (top dose mostly 57.7 µM), for inactives: at the top dose activity, negative = inhibition, hits mostly inhibitors. hit rate 0.39% among 280,000. AID 1468. K18 P301L tau heparin fibrillization, Alexa594 FP, 6 h; also: nearly all actives have a fitted effect of over 55% in size
#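 Human tau K18 […] P301L fragment, 15 uM unlabeled plus 0.24 uM Alexa 594-labeled tau (final), with compound and 20 uM heparin in 100 mM sodium acetate pH 7; 6 hr at 37 C, then Alexa 594 FP read.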
# * = called active by the depositor; ? = inconclusive; · = no result given; [ ] = dose if it differs, or a comment. This is a sample that favours compounds with a hit; in the whole collection about 7.3% have one here. Calls follow the shape of the dose curve; as a rule, active = well fitted curve in the direction sought with a large enough effect; inconclusive = small, poorly fitted or top-dose-only effect, or another doubt; inactive = no such curve, though single readings can be large; an effect the other way counts as inactive or inconclusive. % is scaled to controls: 0 for no effect and ±100 for the full control effect; potency is read from the fitted curve at half-maximal effect.
SMILES,RORg inh,VP16 counter,Tau fluor cs,Tau ThT inhib,Tau fibril FP
Nc1nonc1-c1nc2ccccc2n1Cc1ccc(F)cc1Cl,15.8µM*,?,-11.4%,0.9%,-3.5%
CN(C)C(=S)NC(=NCc1ccc([N+](=O)[O-])cc1)c1ccccc1,20µM*,-21.4%,·,·,·
Nc1ccc2oc(Cc3ccc(Cl)cc3)nc2c1,·,·,?,22.4µM*,?
Cc1nc(NC(=S)NC(=O)c2ccccc2)sc1C,1.26µM*,?,4.6%,-5.5%,-6.1%
Cc1cc(Br)c(OCc2ccc(C(=O)N/N=C3\CC4CC=CC34)cc2)c(Br)c1 (centres undefined),7.94µM*,?,-28.4%,?,8.4%
CSc1nc2sc3c(c2c(=O)[nH]1)CC(C)(C)OC3,11.6%,0.2%,·,·,·
Cc1ccc(C(c2nnnn2C(C)(C)C)N2CCC(C)CC2)cc1 (centres undefined),?,-15.8%,-1.7%,-10.3%,-5.9%
COC(=O)c1sc(NC(=S)NC(=O)c2cccc(C)c2)nc1C,3.98µM*,?,3.0%,-3.9%,6.7%
COc1ccc(Cl)cc1NC(=S)N1CCC(c2ccc(C)cc2)C1 (centres undefined),12.6µM*,-16.9%,-28.7%,-9.9%,-13.5%
CC(C)NC(=S)NC(=O)c1ccc(-c2ccccc2)cc1,2.51µM*,3.16µM*,-17.0%,-17.1%,3.5%
CCC(=O)NCc1nc2ccccc2n1Cc1ccccc1,·,·,-7.0%,2.5%,-11.0%
CC(C)CCn1c(Oc2ccccc2F)nc2c1c(=O)n(C)c(=O)n2C,·,·,-11.8%,-3.6%,?
CC(C)(C)N1CC(C(=O)Nc2ccc(C#N)cc2)CC1=O (centres undefined),-19.4%,-12.5%,·,·,·
O=C(CSc1nc(=O)[nH]c2c1CCC2)Nc1cc(C(F)(F)F)ccc1Cl,·,·,-12.5%,-8.9%,-9.8%
COc1ccc(NC(=O)CSc2nnc(COc3ccccc3)n2Cc2ccco2)cc1OC,-40.4%,11.2µM*,-25.3%,-17.5%,16.8%
O=C(N/N=C\C=C\c1ccc2c(c1)OCO2)c1ccc(F)cc1,2.24µM*,5.62µM*,-16.3%,?,-6.3%
O=C(O)c1cc(-c2cccnc2)nc2ccccc12,6.3%,-4.4%,9.4%,3.2%,9.5%
COc1ccc(C)cc1-n1nnc(-c2nc(-c3ccccc3Cl)no2)c1N,·,·,?,1.2%,-14.7%
CCOC(=O)c1c(NC(=O)c2ccc(S(=O)(=O)N(CC(C)C)CC(C)C)cc2)sc2c1CCN(C(=O)OCC)C2,·,·,6.3%,6.1%,1.3%
NCC1O[C@@H](OC2C(N)C[C@H](N)[C@@H](O[C@H]3OC(CO)C(O)C(N)C3O)C2O)C(O)C(O)C1O (some centres undefined),0.6%,7.4%,4.9%,?,3.0%
CC(C)(C)c1ccc(NC(=O)COC(=O)c2ccc(NS(=O)(=O)c3ccc(F)c(F)c3)cc2)cc1,35.4%,?,?,2.7%,28.2µM*
CC(=O)Nc1c(C)nn(-c2ccccc2)c1N1CCC(C(=O)Nc2cccc(C(F)(F)F)c2)CC1,·,·,-23.4%,-2.8%,-0.8%
NC(=S)N/N=C/c1ccc(-c2cc(Cl)cc(Cl)c2)o1,1.26µM*,3.98µM*,-26.8%,?,-1.9%
COc1ccccc1C(=O)Nc1nc2ccccc2s1,0.631µM*,1µM*,·,·,·
N#CC1=C(S)N(c2ccccc2)C(c2ccco2)NC1=O (centres undefined),24.8%,-3.9%,-9.7%,4.1%,-11.7%
O=C(N/N=C1/CCCc2ccccc21)c1cc([N+](=O)[O-])cc([N+](=O)[O-])c1,11.2µM*,3.0%,-2.3%,1.7%,2.4%
O=C(N/N=C\c1cc(Br)cs1)C1COc2ccccc2O1 (centres undefined),10µM*,?,-21.0%,?,-3.1%
O=C1c2sc3nc4ccccc4n3c2C(=O)N1c1ccccc1Cl,2.1%,-4.6%,-29.2%,28.2µM*,?
Cc1ccc(-n2nc3c(N4CCC(C(=O)NCc5cccc(F)c5)CC4)nnc(C)c3c2C)cc1,-16.1%,?,·,·,·
